This excerpt belongs to a sample that is enriched for hits.
mcGAS MS inh – inhibitors of Mus musculus cyclic GMP-AMP synthase, initial high-throughput assay, cell-free, RapidFire MS; recombinant mouse cGAS, cGAMP by RapidFire MS; hit rate 0.18% among 130,000; Q8C6L5; AID 1259397, 2018; inhibition, % at 12.5 µM;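 active = inhibition of cGAS enzyme activity at or above 60%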;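 also: enzyme stimulated by 45 bp dsDNA with ATP and GTP substrates; cGAMP share of summed cGAMP plus half ATP and half GTP signals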
Target sequence (Q8C6L5 whole entry, looked up): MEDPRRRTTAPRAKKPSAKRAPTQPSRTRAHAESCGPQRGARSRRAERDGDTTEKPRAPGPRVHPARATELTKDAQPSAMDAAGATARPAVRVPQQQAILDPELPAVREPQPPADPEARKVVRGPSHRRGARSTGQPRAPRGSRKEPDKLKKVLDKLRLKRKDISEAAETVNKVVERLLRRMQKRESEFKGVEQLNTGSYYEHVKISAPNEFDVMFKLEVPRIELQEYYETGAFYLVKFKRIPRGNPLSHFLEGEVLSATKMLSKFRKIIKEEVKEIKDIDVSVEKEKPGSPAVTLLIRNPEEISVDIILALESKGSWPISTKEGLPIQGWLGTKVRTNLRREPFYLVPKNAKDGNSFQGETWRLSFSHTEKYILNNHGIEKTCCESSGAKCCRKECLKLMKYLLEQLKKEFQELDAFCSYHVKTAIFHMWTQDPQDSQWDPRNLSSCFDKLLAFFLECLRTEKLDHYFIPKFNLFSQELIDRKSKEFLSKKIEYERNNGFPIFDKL
The depositor's hits bear a star; ! = a repeat was not active.

SMILES	mcGAS MS inh
CCNc1ncc(C(=O)O)s1	9
O=C(O)c1cc2c(cc1O)CCCC2	6
CNC(=O)c1ccc(-c2ccc(OC)c3ncccc23)s1	-8
Cc1cc(C=C2C(=O)NC(=S)NC2=O)c(C)n1CC(F)(F)F	74*
Cc1ccccc1CC1(CO)CCCN(C(=O)c2ccccc2N(C)C)C1 (centres undefined)	91*
Cc1ccccc1C(=O)O/N=C1/C(=O)c2ccccc2-c2ccccc21	70*
Cc1cccc(N2CCN(CN3C(=O)NC4(CCCCCC4)C3=O)CC2)c1	-7
CC(C)C(NS(=O)(=O)c1ccccc1)C(=O)N1CCN(c2cccc(Cl)c2)CC1 (centres undefined)	60*
O[C@H]1CN(Cc2cnn(CCN3CCOCC3)c2)C[C@@H]1N1CCCCC1	-7
CC(C)c1cc(C2CCN(C(=O)c3nc(C(C)C)cs3)CC2)[nH]n1	-25
Cc1ccccc1CN1C(=O)C(C)Sc2ccc(-c3ccco3)cc21 (centres undefined)	46
O=C(Nc1nnc(C2CC2)s1)c1cn(-c2ccc(Br)cc2)nn1	6
Clc1c(-c2nnco2)sc2ccccc12	-3
O=C1C=CC2=C3c4cc(O)c(O)cc4CC3(O)COC2=C1O (centres undefined)	97*
Oc1ccc(SCCCCCN2CCCCC2)cc1	1
CCCC(Br)C(=O)Nc1cc(C)on1 (centres undefined)	-7
NC(=O)COc1ccc(-c2nccn2-c2cccnc2)cc1Cl	-13
Cc1ccc(C(=O)Nc2ccc(S(=O)(=O)O)c3cc(S(=O)(=O)O)cc(S(=O)(=O)O)c23)cc1NC(=O)c1cccc(NC(=O)Nc2cccc(C(=O)Nc3cc(C(=O)Nc4ccc(S(=O)(=O)O)c5cc(S(=O)(=O)O)cc(S(=O)(=O)O)c45)ccc3C)c2)c1	93*
O=C1NCCCCC1Sc1nnnn1C1CCCCC1 (centres undefined)	0
Oc1c(Br)cc(C=NNc2ccccn2)cc1Br	74*
CC(C)C(NS(=O)(=O)c1cccc(Cl)c1)C(=O)N1CCN(c2ccccc2)CC1 (centres undefined)	-5
CCOc1ccc(C(=O)Nc2cc(-c3cccs3)nn2-c2nc(C)cc(=O)[nH]2)cc1	3
Cc1nc2c(cc(O)c3ccsc32)s1	-5
C=C(N/N=C1/NC(=O)CS1)c1ccccc1	-6
CC(C)(C)c1ccc(C(=O)Nc2n[nH]c(C(F)(F)F)n2)cc1	-1
SMILES	mcGAS MS inh
CN(c1ncccc1C(=O)N1CCCC(O)(CO)CC1)C1CCCCC1 (centres undefined)	-32
O=C(CCl)Nc1nc(-c2c[nH]c3ccccc23)cs1	72*
COc1ccc(OC)c(CNCc2c(C)nc3ccccn23)c1	-3
COc1ccc(CNc2ccccc2-n2cccn2)cc1C	-1
N[n+]1cnn(CC(=O)c2ccc(Br)cc2Br)c1	83*
CCOC(=O)c1[nH]nc2c1C(=O)N(CC)C2=O	62*
c1ccc2c(c1)ncn1nc(CN3CCCCC3)nc21	-5
CC(C)(C)N(Cc1ccccc1)C(=O)COc1cccnc1Br	-32
O=C(O)CN1C(=O)/C(=C2/C(=O)N(CC(=O)O)c3ccccc32)SC1=S	4
O=c1/c(=C/c2ccc([N+](=O)[O-])cc2)sc2nc3cc(Br)cnc3n12	85*
CCN(CCO)c1nc(-c2ccc(F)cc2)cs1	-2
Cn1c(-c2ccccc2Cl)nn(CN2CCc3sccc3C2)c1=S	1
O=C(OCc1ccc(C(=O)N2CCCC2)cc1)c1cc(Cl)c[nH]1	-6
CCCNC(=O)C(C)NC(=O)CN1CCN(S(=O)(=O)c2ccc(Br)c(C)c2)CC1 (centres undefined)	-6
CCn1c(C)cc(O)c(C(c2ccc(SC)cc2)N2CCCCC2)c1=O (centres undefined)	-8
CC(C)(C(N)=O)N1CCN(C(=O)c2cc(C(F)(F)F)cc(C(F)(F)F)c2)CC1	-7
CCOCCC1(C(=O)Nc2ccc(CC)cc2)CCC1	-4
COc1cc(CCNC(=O)CCc2ccccn2)ccc1C	-3
O=C(OCc1cccc2ccccc12)c1ccc2c(c1)NC(=O)C1CCCN21 (centres undefined)	37
CC(c1cccnc1)N(C)C(=O)NCCc1ccn(-c2ccccc2)n1 (centres undefined)	-13
Cc1ccc(CN(Cc2ccc(F)cc2)C(=O)CNCCCN2CCOCC2)o1	-2
O=c1c(=Cc2ccccc2I)sc2nc3ccccc3n12	-3
COc1cc(C)c(S(=O)(=O)Nc2c(F)cccc2F)cc1OC	87*
CN(C)CC1(O)CCN(C(=O)c2cn3cc(Cl)cnc3n2)C1 (centres undefined)	-20
CCCNC(=O)c1ccc(Cl)cc1NC(=O)CCCn1cncn1	-10
SMILES	mcGAS MS inh
N#CCSc1nc(N)c(C#N)c(-c2ccc(O)cc2)c1C#N	-9
O=c1oc2c(O)c(O)cc3c(=O)oc4c(O)c(O)cc1c4c23	93*
NC(=O)COc1ccc(C(=O)NNC(=O)CN2c3cccc4cccc(c34)S2(=O)=O)cc1	-2
O=C(O)c1cc(-c2ccc3[nH]ccc3c2)cc(S(=O)(=O)N2CCOCC2)c1	7
CC1c2ccsc2CCN1C(=O)COc1ccc2c(c1)CCC(=O)N2 (centres undefined)	-1
COc1ccc(NC(=O)[C@@H](C)N2Cc3ccc(NCC(C)C)nc3C2=O)cc1	8
CCOc1ncccc1C(=O)OCc1cc(-c2ccc3c(c2)OCCO3)on1	-13
Cc1cc(C(=O)NNC(=O)C=Cc2ccco2)c(C)o1	67*
CC[n+]1c(-c2ccccc2)c2cc(N)ccc2c2ccc(N)cc21	97*!
CCCCC(=O)Nc1ccc(N2CCOCC2)cc1	-6
CCOC(=O)c1[nH]nc(-c2ccc(C)cc2)c1C	-13
NC(=O)NO	1
COc1ccc(N(CCCN2C(=O)c3cccc4cccc(c34)C2=O)C(=O)c2ccc(F)cc2)cc1	-6
CC(C)=CC(=O)N1CCC(c2cc(C(C)C)n[nH]2)CC1	-11
Cc1ccsc1C(=O)N(C)C(C)c1cccs1 (centres undefined)	3
